Results as given in PubChem BioAssay (Tox21).
Results filed as inconclusive are left out. Where a call stands in place of a potency, no number is given. A number with no mark means an inactive call. Activity calls are given as the source filed them. Unless noted, the call rests on the fitted dose curve; in most records, active means well fitted curve in the direction sought with a large enough effect in the repeat runs; inconclusive means weak or mixed curves; inactive means no such curve, though single readings can be large; an effect the other way counts as inactive or inconclusive.

How the values were obtained:
[1] = qHTS assay to identify aromatase inhibitors - cell viability counter screen (AID 743084);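 further: cells stimulated with testosterone during compound exposure; nearly all actives have a fitted effect of over 55% in size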
[2] = target: Aryl hydrocarbon receptor (Homo sapiens) (UniProt P35869); experiment: qHTS assay to identify small molecule that activate the aryl hydrocarbon receptor (AhR) signaling pathway (AID 743085); further: nearly all actives have a fitted effect of over 15% in size; further: potency means the concentration at half of the fitted maximal effect;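 on activation: HG2L7.5c1 human HepG2 liver cells with stably integrated DRE-driven firefly reporter; series mostly up to about 70 µM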
Aryl hydrocarbon receptor (Homo sapiens), sequence (P35869 whole entry, looked up): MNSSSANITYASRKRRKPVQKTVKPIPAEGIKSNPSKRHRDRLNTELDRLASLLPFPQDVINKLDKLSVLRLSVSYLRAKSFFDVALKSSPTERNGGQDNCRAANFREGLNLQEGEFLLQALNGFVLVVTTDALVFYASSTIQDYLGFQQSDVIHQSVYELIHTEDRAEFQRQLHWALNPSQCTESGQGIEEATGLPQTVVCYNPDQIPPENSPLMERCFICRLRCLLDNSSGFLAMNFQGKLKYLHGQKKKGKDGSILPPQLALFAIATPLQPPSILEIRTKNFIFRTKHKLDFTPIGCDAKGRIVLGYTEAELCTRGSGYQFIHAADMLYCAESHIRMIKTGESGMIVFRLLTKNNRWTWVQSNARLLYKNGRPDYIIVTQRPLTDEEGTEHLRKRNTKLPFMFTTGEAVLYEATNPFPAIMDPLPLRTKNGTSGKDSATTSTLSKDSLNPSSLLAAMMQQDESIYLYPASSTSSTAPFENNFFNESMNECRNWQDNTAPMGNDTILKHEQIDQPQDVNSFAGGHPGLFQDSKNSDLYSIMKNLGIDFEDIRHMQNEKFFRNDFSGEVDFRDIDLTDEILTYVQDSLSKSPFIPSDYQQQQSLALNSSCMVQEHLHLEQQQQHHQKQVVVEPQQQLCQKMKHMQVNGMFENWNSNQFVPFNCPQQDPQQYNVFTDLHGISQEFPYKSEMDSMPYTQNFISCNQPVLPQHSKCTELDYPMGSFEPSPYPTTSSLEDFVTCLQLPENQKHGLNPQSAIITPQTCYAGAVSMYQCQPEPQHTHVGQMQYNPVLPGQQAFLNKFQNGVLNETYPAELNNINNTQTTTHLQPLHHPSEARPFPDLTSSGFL
How it was run: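 Measured in HG2L7.5c1 cells: CellTiter-Fluor signal (30 min incubation, 37C) for viability, then luciferase luminescence (30 min, room temperature). Compound contact time was 24 h at 37C, following a 5 h pre-incubation.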

[3] = qHTS assay to identify small molecule that activate the aryl hydrocarbon receptor (AhR) signaling pathway - cell viability counter screen (AID 743086);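 further: HepG2 liver cells carrying the AhR DRE luciferase reporter; series mostly up to about 70 µM; nearly all actives have a fitted effect of over 45% in size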
How it was run: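 Cytotoxicity counter screen: CellTiter-Fluor signal (30 min, 37 C) in 4000 HepG2 cells/well carrying the DRE-luciferase reporter, following 24 h compound exposure at 37 C.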

[4] = target: Peroxisome proliferator-activated receptor gamma (Homo sapiens) (UniProt P37231); experiment: qHTS assay to identify small molecule agonists of the peroxisome proliferator-activated receptor gamma (PPARg) signaling pathway (AID 743094; active means well fitted activation curve with a large enough effect in the signal ratio in the repeat runs, not every such curve was filed as active; the % refers to the signal ratio)
Peroxisome proliferator-activated receptor gamma (Homo sapiens), sequence (P37231 whole entry, looked up): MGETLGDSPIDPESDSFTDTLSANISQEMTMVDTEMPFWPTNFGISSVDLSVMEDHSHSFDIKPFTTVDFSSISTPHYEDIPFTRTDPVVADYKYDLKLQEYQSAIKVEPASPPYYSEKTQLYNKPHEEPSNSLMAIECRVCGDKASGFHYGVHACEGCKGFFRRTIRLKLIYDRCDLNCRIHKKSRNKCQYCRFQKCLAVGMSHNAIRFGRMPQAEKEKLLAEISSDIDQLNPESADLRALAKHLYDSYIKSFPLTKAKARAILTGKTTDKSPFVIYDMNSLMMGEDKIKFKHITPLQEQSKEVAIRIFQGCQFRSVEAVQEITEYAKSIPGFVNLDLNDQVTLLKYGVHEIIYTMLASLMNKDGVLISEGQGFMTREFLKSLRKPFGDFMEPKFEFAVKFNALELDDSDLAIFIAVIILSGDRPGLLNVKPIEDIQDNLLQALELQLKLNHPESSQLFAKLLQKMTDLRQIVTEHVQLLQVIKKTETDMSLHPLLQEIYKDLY
How it was run: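 GeneBLAzer PPARg UAS-bla HEK293H cells carrying a stably integrated beta-lactamase reporter were pre-incubated 5 h at 37C, then exposed to compounds in DMSO for 17 h at 37C; LiveBLAzer B/G FRET substrate was added for 1 h at room temperature and fluorescence read.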

[5] = qHTS assay to identify small molecule antagonists of the peroxisome proliferator-activated receptor gamma (PPARg) signaling pathway - cell viability counter screen (AID 743194); further: nearly all actives have a fitted effect of over 55% in size
How it was run: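 Viability was measured as CellTiter-Glo luminescence in GeneBLAzer PPARg UAS-bla HEK293H cells. These cells had been exposed 17 h at 37 C to compounds together with rosiglitazone at 50 nM final, with the beta-lactamase readout taken in the same wells.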

[6] = qHTS assay for small molecule agonists of the antioxidant response element (ARE) signaling pathway (AID 743202; active means well fitted activation curve with a large enough effect in the signal ratio in the repeat runs, not every such curve was filed as active; the % refers to the signal ratio; further: potency means the concentration at half of the fitted maximal effect)
How it was run: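 Quantitative high-throughput format in HepG2 cells bearing an integrated ARE-beta-lactamase reporter. Compound exposure lasted 16 h at 37 C, and fluorescence was read 2 h after adding LiveBLAzer B/G substrate at room temperature.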

[7] = qHTS assay for small molecule agonists of the antioxidant response element (ARE) signaling pathway - cell viability counter screen (AID 743203; calls by dose curve; further: nearly all actives have a fitted effect of over 55% in size)
How it was run: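 CellSensor ARE-bla HepG2 cells, 2,000 per well, rested 5 hrs at 37C/5% CO2, then exposed to compound in DMSO for 16 hrs; viability read as CellTiter-Glo luminescence after 30 min at room temperature, in the reporter wells.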

[8] = qHTS assay for small molecule activators of the heat shock response signaling pathway - cell viability counter screen (AID 743209); further: nearly all actives have a fitted effect of over 50% in size
How it was run: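 CellSensor HSE-bla HeLa cells, plated overnight at 37 C/5% CO2, were exposed to compounds in DMSO for 5 h at 37 C. Viability was then read in the same wells by CellTiter-Glo luminescence after 30 min at room temperature.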

[9] = target: Peroxisome proliferator-activated receptor gamma (Homo sapiens) (UniProt P37231); experiment: qHTS assay to identify small molecule antagonists of the peroxisome proliferator-activated receptor gamma (PPARg) signaling pathway (AID 743191; calls by dose curve; further: series mostly up to about 63 µM; nearly all actives have a fitted effect of over 30% in size)
How it was run: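 Beta-lactamase reporter under UAS control in HEK293H PPARg-bla cells; compound treatment 17 h at 37C. Read-out: fluorescence intensity after 1 h room-temperature incubation with LiveBLAzer B/G FRET substrate.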

[10] = qHTS assay for small molecule activators of the heat shock response signaling pathway (AID 743210; active means well fitted activation curve with a large enough effect in the signal ratio in the repeat runs, with a control signal flat, not every such curve was filed as active; the % refers to the signal ratio;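 further: HeLa cells with beta-lactamase reporter driven by heat shock elements; series mostly up to about 63 µM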)
How it was run: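 HeLa HSE-bla cells, overnight plating; cpd in DMSO 5 h, 37 C; LiveBLAzer B/G FRET substrate 2.5 h RT; fluorescence intensity read.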

| Structure (SMILES) | Potency [1] | Potency [2] | Potency [3] | outcome [4] | outcome [5] | Potency [6] | outcome [7] | outcome [8] | Potency [9] | outcome [10] |
| --- | --- | --- | --- | --- | --- | --- | --- | --- | --- | --- |
| CC(=O)Nc1cccc(C)c1 | inactive | inactive | inactive | inactive | inactive | inactive | inactive | inactive | – | – |
| CCOc1cc(NC(C)=O)ccc1C(=O)OC | inactive | inactive | inactive | inactive | – | inactive | – | inactive | inactive | inactive |
| CCNC(=O)C1CC(C)CCC1C(C)C (stereo not given) | inactive | inactive | inactive | inactive | inactive | – | inactive | inactive | inactive | inactive |
| CN(C)CCOCCO | inactive | inactive | inactive | inactive | inactive | – | inactive | inactive | inactive | inactive |
| O=S(=O)(O)c1ccc2cc(O)c(S(=O)(=O)O)cc2c1 | inactive | inactive | inactive | inactive | inactive | – | – | inactive | inactive | inactive |
| O=C(Nc1ccc(Cl)c(Cl)c1)C1CC1 | inactive | 29.8 µM (active) | inactive | inactive | – | 15 µM (active) | – | inactive | inactive | inactive |
| CC(C)NCC(O)COc1ccc(COCCOC(C)C)cc1 (stereo not given) | inactive | inactive | inactive | inactive | inactive | – | inactive | inactive | inactive | inactive |
| CCCCCCCC/C=C\CCCCCCCC(=O)OCCCC | inactive | inactive | inactive | inactive | inactive | inactive | inactive | inactive | – | – |
| Cc1cc(C(C)(C)C)c(O)c(C)c1CC1=NCCN1 | inactive | inactive | inactive | inactive | inactive | – | inactive | inactive | inactive | inactive |
| BrCc1cccc(Oc2ccccc2)c1 | inactive | inactive | inactive | inactive | – | – | inactive | inactive | inactive | inactive |
| O=S(=O)(O)CCN1CCN(CCO)CC1 | inactive | inactive | inactive | inactive | inactive | – | inactive | inactive | inactive | inactive |
| CC(=O)N[C@@H](CCC(=O)O)C(=O)O | inactive | inactive | inactive | inactive | inactive | – | inactive | inactive | inactive | inactive |
| CCCCCCOC(=O)CC | inactive | inactive | inactive | inactive | inactive | – | – | inactive | inactive | – |
| O=C(OCC1(COC(=O)c2cccnc2)CCCC(COC(=O)c2cccnc2)(COC(=O)c2cccnc2)C1O)c1cccnc1 | inactive | inactive | inactive | inactive | inactive | inactive | inactive | inactive | – | inactive |
| CC(N)C(=O)OC(C)(C)Cc1ccc(Cl)cc1 (stereo not given) | inactive | inactive | inactive | inactive | inactive | – | – | inactive | inactive | – |
| CCOC(=O)[C@H](CCc1ccccc1)N[C@@H](C)C(=O)N1C(=O)N(C)C[C@H]1C(=O)O | inactive | inactive | inactive | inactive | inactive | – | – | – | inactive | inactive |
| CC1(C)S[C@@H]2[C@H](N=CN3CCCCCC3)C(=O)N2[C@H]1C(=O)O | inactive | inactive | inactive | inactive | inactive | – | – | inactive | inactive | inactive |
| C=CCCCCCCCCCCCC | inactive | inactive | inactive | inactive | inactive | – | – | inactive | inactive | inactive |
| BrCCCCCBr | inactive | inactive | inactive | inactive | inactive | inactive | inactive | inactive | – | inactive |
| CCC(CC)CO | inactive | inactive | inactive | inactive | – | inactive | inactive | inactive | inactive | inactive |
| N[C@@H](COP(=O)(O)O)C(=O)O | inactive | inactive | inactive | inactive | – | inactive | inactive | inactive | inactive | – |
| CC(S)C(=O)NCC(=O)O (stereo not given) | inactive | inactive | inactive | inactive | inactive | – | – | inactive | inactive | – |
| Nc1ncnc(Nc2ccccc2)n1 | inactive | inactive | inactive | inactive | inactive | – | inactive | inactive | inactive | inactive |
| O=C1CCCC(=O)O1 | inactive | inactive | inactive | inactive | – | – | inactive | inactive | inactive | – |
| CCN1CCc2nc(N)oc2CC1 | inactive | inactive | inactive | inactive | inactive | – | – | – | inactive | inactive |
| CCCOC(OCCC)OCCC | inactive | inactive | inactive | inactive | inactive | – | inactive | inactive | inactive | inactive |
| OCCN(CCO)c1cccc(Cl)c1 | inactive | inactive | inactive | inactive | inactive | – | – | inactive | inactive | – |
| CCCCNC1CC(C)(C)NC(C)(C)C1 | inactive | inactive | inactive | inactive | – | – | inactive | inactive | inactive | inactive |
| COCCOCCOCCOCCO | inactive | inactive | inactive | inactive | inactive | inactive | inactive | inactive | – | – |
| CCCCCCCCCCl | inactive | inactive | inactive | inactive | inactive | – | inactive | inactive | inactive | inactive |
